# Reference: publication PMC11062922 (Nature Chemical Biology, 2023)
# Read-outs that look alike come from different tables or passages of the source.
# Legend:
# Set-up in all cases: species or system human, MV4-11 + K-562 + COLO205 + SK-N-BE2 + OVCAR-8
# ADRBK1 = settings: read-out: apparent Kd, n = 1
# AKT1 = settings: read-out: apparent Kd; compound concentrations: 100 nM and 1000 nM (sheet 'Samples'), CATDS: 5.9095519599072298E-2; n = 1
# AKT2 = settings: read-out: apparent Kd, n = 1
# AKT3 = settings: read-out: apparent Kd; compound concentrations: 100 nM and 1000 nM (sheet 'Samples'), CATDS: 5.2731999581220101E-2; n = 1
# CDK17 = settings: read-out: apparent Kd; compound concentrations: 100 nM and 1000 nM (sheet 'Samples'), CATDS: 5.5041868266542698E-2; n = 1
# CDK6 = settings: read-out: apparent Kd, n = 1
# CDKL5 = settings: read-out: apparent Kd; compound concentrations: 100 nM and 1000 nM (sheet 'Samples'), CATDS: 5.3023462381207802E-2; n = 1
# CSNK1A1 = settings: read-out: apparent Kd; compound concentrations: 100 nM and 1000 nM (sheet 'Samples'), CATDS: 5.2392632468863803E-2; n = 1
# MAP2K1 = settings: read-out: apparent Kd, n = 1
# MAP2K2 = settings: read-out: apparent Kd; compound concentrations: 100 nM and 1000 nM (sheet 'Samples'), CATDS: 7.31538140973165E-2; n = 1
# MET = settings: read-out: apparent Kd; compound concentrations: 100 nM and 1000 nM (sheet 'Samples'), CATDS: 5.0838558886591501E-2; n = 1
# NNT = settings: read-out: apparent Kd, n = 1
# NQO1 = settings: read-out: apparent Kd, n = 1
# PIP4K2C = settings: read-out: apparent Kd, n = 1
# PRKAG2 = settings: read-out: apparent Kd; compound concentrations: 100 nM and 1000 nM (sheet 'Samples'), CATDS: 6.3549748711714801E-2; n = 1
# RAB6A;RAB6B = settings: read-out: apparent Kd; compound concentrations: 100 nM and 1000 nM (sheet 'Samples'), CATDS: 6.9234988104968295E-2; n = 1
# VDAC3 = settings: read-out: apparent Kd; compound concentrations: 100 nM and 1000 nM (sheet 'Samples'), CATDS: 6.3375606463047907E-2; n = 1
# CDK4 = settings: read-out: apparent Kd; compound concentrations: 100 nM and 1000 nM (sheet 'Samples'), CATDS: 0.36803542167658398; n = 1
# RIOK2 = settings: read-out: apparent Kd; compound concentrations:100 nM and 1000 nM (sheet 'Samples'); n = 1
# EIF2AK1 = settings: read-out: apparent Kd; compound concentrations:100 nM and 1000 nM (sheet 'Samples'); n = 1
# GSK3A = settings: read-out: apparent Kd; compound concentrations:100 nM and 1000 nM (sheet 'Samples'); n = 1
# GSK3B = settings: read-out: apparent Kd; compound concentrations:100 nM and 1000 nM (sheet 'Samples'); n = 1
# PIM2 = settings: read-out: apparent Kd; compound concentrations:100 nM and 1000 nM (sheet 'Samples'); n = 1
# PRKAG1 = settings: read-out: apparent Kd; compound concentrations:100 nM and 1000 nM (sheet 'Samples'); n = 1
# TAOK1 = settings: read-out: apparent Kd; compound concentrations:100 nM and 1000 nM (sheet 'Samples'); n = 1
# CDK10 = settings: read-out: apparent Kd; compound concentrations: 100 nM and 1000 nM (sheet 'Samples'), CATDS: 0.80077145880212897; n = 1
# PRKAA2 = settings: read-out: apparent Kd; compound concentrations: 100 nM and 1000 nM (sheet 'Samples'), CATDS: 0.26734267999924899; n = 1
# CAMK4 = settings: read-out: apparent Kd; compound concentrations:100 nM and 1000 nM (sheet 'Samples'); n = 1
# FLT3 = settings: read-out: apparent Kd; compound concentrations:100 nM and 1000 nM (sheet 'Samples'); n = 1
# [1] = compound concentrations:100 nM and 1000 nM (sheet 'Samples')
smiles,measurement,setting,value
N#Cc1c(NC(=O)CN2CCOCC2)sc2c1CCCC2.O=C(O)C(=O)O [SB-657836-AAA],potency estimated from few doses,"ADRBK1; compound concentrations: 100 nM and 1000 nM (sheet 'Samples'), CATDS: 5.9509771658031299E-2",1680 nM
same,potency estimated from few doses,AKT1,1700 nM
same,potency estimated from few doses,"AKT2; compound concentrations: 100 nM and 1000 nM (sheet 'Samples'), CATDS: 5.77170152352365E-2",1790 nM
same,potency estimated from few doses,AKT3,2170 nM
same,potency estimated from few doses,CDK17,1970 nM
same,potency estimated from few doses,"CDK6; compound concentrations: 100 nM and 1000 nM (sheet 'Samples'), CATDS: 5.9987442985443201E-2",1650 nM
same,potency estimated from few doses,CDKL5,2140 nM
same,potency estimated from few doses,CSNK1A1,2200 nM
same,potency estimated from few doses,"MAP2K1; compound concentrations: 100 nM and 1000 nM (sheet 'Samples'), CATDS: 5.50231746712945E-2",1980 nM
same,potency estimated from few doses,MAP2K2,1150 nM
same,potency estimated from few doses,MET,2370 nM
same,potency estimated from few doses,"NNT; compound concentrations: 100 nM and 1000 nM (sheet 'Samples'), CATDS: 6.8732534109556695E-2",1280 nM
same,potency estimated from few doses,"NQO1; compound concentrations: 100 nM and 1000 nM (sheet 'Samples'), CATDS: 6.20542756151947E-2",1550 nM
same,potency estimated from few doses,"PIP4K2C; compound concentrations: 100 nM and 1000 nM (sheet 'Samples'), CATDS: 5.5359350052651503E-2",1950 nM
same,potency estimated from few doses,PRKAG2,1480 nM
same,potency estimated from few doses,RAB6A;RAB6B,1260 nM
same,potency estimated from few doses,VDAC3,1490 nM
CC(=O)c1c(C)c2cnc(Nc3ccc(N4CCNCC4)cn3)nc2n(C2CCCC2)c1=O [PFE-PKIS_32],potency estimated from few doses,ADRBK1; [1],1170 nM
same,potency estimated from few doses,AKT2; [1],1960 nM
same,potency estimated from few doses,CDK4,118 nM
same,potency estimated from few doses,CDK6; [1],82.3 nM
same,potency estimated from few doses,PIP4K2C; [1],1610 nM
same,potency estimated from few doses,RIOK2,2040 nM
O=C(Nc1n[nH]c2nc(-c3ccc(O)cc3)c(Br)cc12)C1CC1 [SB-725317],potency estimated from few doses,ADRBK1; [1],1950 nM
same,potency estimated from few doses,AKT2; [1],2420 nM
same,potency estimated from few doses,EIF2AK1,517 nM
same,potency estimated from few doses,GSK3A,12.9 nM
same,potency estimated from few doses,GSK3B,43.1 nM
same,potency estimated from few doses,PIM2,768 nM
same,potency estimated from few doses,PRKAG1,1610 nM
same,potency estimated from few doses,TAOK1,1840 nM
CS(=O)(=O)Nc1ccc(-c2ccc3c(NC(=O)C4CC4)n[nH]c3c2)cc1 [SB-742865],potency estimated from few doses,"ADRBK1; compound concentrations: 100 nM and 1000 nM (sheet 'Samples'), CATDS: 0.24933386454831599",1840 nM
same,potency estimated from few doses,CDK10,107 nM
same,potency estimated from few doses,PRKAA2,1440 nM
NS(=O)(=O)c1ccc(N/N=C2\C(=O)Nc3ccc(Cl)cc32)cc1 [GW280670X],potency estimated from few doses,ADRBK1; [1],1880 nM
same,potency estimated from few doses,CAMK4,1330 nM
same,potency estimated from few doses,CDK6; [1],2280 nM
same,potency estimated from few doses,FLT3,1090 nM
same,potency estimated from few doses,MAP2K1; [1],2000 nM
same,potency estimated from few doses,NNT; [1],1290 nM
same,potency estimated from few doses,NQO1; [1],1850 nM
